According to the supplement of paper PMC13380429:

Tested on: Vero E6 infected with SARS-CoV-2
Assay: inhibition of SARS-CoV-2 cytopathic effect; higher = more antiviral protection, active = above 15
Settings: 48 h

Measured: inhibition of SARS-CoV-2 cytopathic effect

Cn1c(NCCN(CCO)CCCc2ccc([N+](=O)[O-])cc2)cc(=O)n(C)c1=O [nifekalant]
inactive: 1 nM -1.86% | 8.33 nM 0% | 100 nM -1.76% | 833.33 nM -0.02% | 10000 nM -1.25%

Cc1c(C)c(NCC(=O)N(C)C2CCN(Cc3ccc(C(N)=O)cc3)CC2)c(C)c(C)c1N
inactive: 1 nM -0.43% | 8.33 nM -0.21% | 100 nM 0.76% | 833.33 nM -0.15% | 10000 nM 2.16%

COc1cc2c(cc1OC)CN(CCc1ccc(NC(=O)c3cc(OC)c(OC)cc3NC(=O)c3cnc4ccccc4c3)cc1)CC2 [tariquidar]
inactive: 1 nM 1.54% | 8.33 nM -1.28% | 100 nM 2.75% | 833.33 nM 1.99% | 10000 nM -0.52%

Cc1ccc(S(=O)(=O)OCC(=O)Nc2ccc(C(=O)O)c(O)c2)cc1 [STAT3-inhibitor-VI]
inactive: 1 nM -0.14% | 8.33 nM -0.23% | 100 nM 0.11% | 833.33 nM -1.76% | 10000 nM 1.39%

COc1c(Nc2ccc(S(C)(=O)=O)nc2C)ncnc1OC1CCN(C(=O)OC(C)C)CC1
inactive: 1 nM -1.98% | 8.33 nM 0.8% | 100 nM 0.06% | 833.33 nM -1.17% | 10000 nM -1.76%

CC(C)(CO)[C@@H](O)C(=O)NCCC(=O)O [pantothenic-acid]
inactive: 1 nM 0.14% | 8.33 nM -0.18% | 100 nM 0.03% | 833.33 nM -0.87% | 10000 nM 2.81%

O=C(COc1ccc(C(=O)c2ccccc2)cc1)NC1CCN(Cc2ccccc2)CC1 [adiporon]
inactive: 1 nM -2.19% | 8.33 nM -0.76% | 100 nM 0.29% | 833.33 nM 0.19% | 10000 nM -1.05%
